# Laboratory results published in PubChem BioAssay (NCATS).
# Inconclusive results are not listed. Calls of active or inactive are those of the source. The call rests on the fitted dose curve; in most records, active means well fitted cell-killing curve with a large enough effect; inconclusive means small, poorly fitted or top-dose-only effect; inactive means flat fitted curve, though single readings scatter.
# Assay: Cell Viability - LYMP2-021 (AID 974);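 further: compound exposure lasts 24 hours at 37 °C; nearly all actives have a fitted effect of over 55% in size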
# Conditions: LYMP2-021 lymphoblastoid cells viability; series mostly up to 92.2 µM; activity change, negative = cytotoxicity: at the top concentration
# From the text: NIH Chemical Genomics Center [NCGC]
# NIH Molecular Libraries Screening Centers Network [MLSCN]
# National Institutes of Environmental Health Sciences [NIEHS]
# National Toxicology Program [NTP]
# We have developed a 1536-well cell-based assay for quantitative high throughput screening (qHTS) against a number of cell lines to determine in vitro cytotoxicity of small molecules. This particular assay uses a human lymphoblastoid cell line (LYMP2-021) purchased from Coriell Institute for Medical Research.
# NCGC Assay Protocol Summary:
# The CellTiter-Glo luminescent cell viability assay (Promega) is a homogeneous method to measure the number of viable cells in culture. The end point readout of this assay is based on quantitation of intracellular ATP, an indicator of metabolic activity, using the luciferase reaction. Luciferase catalyzes the oxidation of beetle Luciferin to oxyluciferin and light in the presence of ATP. The luminescent signal is proportional to amount of ATP present.
# Using the CellTiter-Glo luminescent cell viability assay, the amount of cellular ATP was measured in the lymphoblastoid cell line with complete culture medium following compound treatment for 24 hours. The assay was performed in opaque white Kalypsys 1536-well plates. In the screen, tetraoctylammonium bromide was used as positive control. Library compounds were measured for their ability to cause acute toxicity in the cell line, as reflected by a decrease in intracellular ATP levels, in a concentration-dependent manner. […] AC50 values were determined from concentration-response data modeled with the standard Hill equation.
# qHTS protocol for CellTiter Glo lymphoblastoid cellular assay
# [Step] [Parameter] [Value] [Description]
# 1. Reagent; 5 uL; 2500 lymphoblastoid cells/well
# 2. Time; 5 hr; 37 C incubation
# 4. Controls; 23 nL; Tetraoctylammonium bromide 6.4pM to 92 uM
# 5. Time; 24 hr; 37 C incubation
# 6. Reagent; 5 uL; CellTiter Glo reagent
# 7. Time; 30 min; Room Temperature
# 8. Detection; Luminescence; Viewlux plate reader
# Keywords: cell viability, cytotoxicity, lymphoblastoid cell line, luminescence, NTPHTS, NTPHTS_NCGC, NIEHS, DSSTox, MLSMR, MLSCN, NIH Roadmap, qHTS, NCGC
# On the % scale 0 is the no-effect control and ±100 the full control effect.
row,SMILES,"activity change, negative = cytotoxicity"
1,C=C(Cl)CCl,-5.42% (inactive)
2,Cl/C=C\Cl,-2.27% (inactive)
3,Clc1ccc(C(Cl)(Cl)Cl)c(Cl)c1,0.664% (inactive)
4,OCCBr,-1.04% (inactive)
5,ClCCOCOCCCl,-3.81% (inactive)
6,CCCCOCC1CO1 (stereo not given),-8.14% (inactive)
7,CC(C)[C@]12CC(=O)[C@H](C)[C@H]1C2,-0.0037% (inactive)
8,N#C/C(N)=C(/N)C#N,-3.08% (inactive)
9,CC(C)OS(C)(=O)=O,4.41% (inactive)
10,CCCBr,0.993% (inactive)
11,CCCCCCCCCCCOC(=O)c1ccccc1C(=O)OCCCCCCCCCCC,0.846% (inactive)
12,O=[N+]([O-])c1ccccc1O,-13.3% (inactive)
13,O=C(O)CCl,-12.6% (inactive)
14,ClC(Cl)C(Cl)Cl,0.372% (inactive)
15,C=CC(=O)OCCN(C)C,-3.69% (inactive)
16,C=C(Cl)CSC(=S)N(CC)CC,-28.1% (inactive)
17,O=[N+]([O-])c1cc(Cl)c(Cl)c(Cl)c1,-6.35% (inactive)
18,BrCC(Br)C1CCC(Br)C(Br)C1 (stereo not given),-5.85% (inactive)
19,ClC(Cl)Br,-1.27% (inactive)
20,CCNCC,-2.27% (inactive)

row,SMILES,"activity change, negative = cytotoxicity"
1,ClC(Cl)c1ccccc1,-5.66% (inactive)
2,ClCc1ccccc1,2.4% (inactive)
3,CCCCC(=O)Cl,-24.4% (inactive)
4,CC(C)(C)C(O)(CCc1ccc(Cl)cc1)Cn1cncn1 (stereo not given),-13.2% (inactive)
5,O=P(OCCCl)(OCCCl)OCCCl,-3.37% (inactive)
6,C=CC(=O)OC,-1.84% (inactive)
7,[O-][Cl+]O,1.61% (inactive)
8,CN(C)C(=O)Cl,-2.1% (inactive)
9,CC(C)OC(=O)Cc1ccccc1,-1.9% (inactive)
10,ClCC(Cl)CCl,-1.27% (inactive)
11,CC(C)C#N,-3.69% (inactive)
12,Nc1c(Br)cc([N+](=O)[O-])cc1[N+](=O)[O-],-15.8% (inactive)
13,Brc1ccc(Oc2ccc(Br)cc2Br)c(Br)c1,-3.86% (inactive)
14,Cc1cc(Cl)ccc1O,-0.0797% (inactive)
15,CCCCCc1cc(O)cc(O)c1,3.09% (inactive)
16,CN(C)C(=O)Nc1ccc(Cl)cc1,-4.66% (inactive)
17,C=CCc1cc(OC)c2c(c1)OCO2,3.75% (inactive)
18,CC12CC1(C)C(=O)N(c1cc(Cl)cc(Cl)c1)C2=O (stereo not given),-8.22% (inactive)
19,Cc1coc2c1CCC(C)C2 (stereo not given),-4.55% (inactive)
20,O=C(O)CBr,3.2% (inactive)
